CYP2C19 act: activators of human cytochrome P450 2C19; recombinant CYP2C19, luciferin-H EGE luminescence; stronger effect = higher value; 0 = fully inhibited enzyme, 1 = untreated enzyme; 96,000 tested, under 10 active; activation factor at 5 µM; AID 1025;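 active means activation factor of at least 2 at 5 µM in the primary screen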;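 further: 0 = wells with 2.5 mM tranylcypromine and 1 = vehicle-only wells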
CYP2C19 inhib: inhibitors of human CYP2C19; P33261; CYP2C19 Supersomes, luciferin-H EGE luminescence, 30 min; inhibition, % at 5 µM; 21% of 96,000 active; AID 778;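 active means CYP2C19 inhibition above a set limit at 5 µM in the primary screen, cut at about 50% in these data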;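 further: plate controls were negative control wells for no effect and 2.5 mM tranylcypromine positive control for full effect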
CYP2C9 inh: blocks human cytochrome P450 2C9; P11712; CYP2C9 Supersomes, luciferin-H conversion, luminescence; inhibition, % at 5 µM; 20% of 96,000 active; AID 777;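 active means blocking of liver enzyme CYP2C9 beyond about 50% at 5 µM, limit read from the data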
Target sequence (P11712 whole entry, looked up): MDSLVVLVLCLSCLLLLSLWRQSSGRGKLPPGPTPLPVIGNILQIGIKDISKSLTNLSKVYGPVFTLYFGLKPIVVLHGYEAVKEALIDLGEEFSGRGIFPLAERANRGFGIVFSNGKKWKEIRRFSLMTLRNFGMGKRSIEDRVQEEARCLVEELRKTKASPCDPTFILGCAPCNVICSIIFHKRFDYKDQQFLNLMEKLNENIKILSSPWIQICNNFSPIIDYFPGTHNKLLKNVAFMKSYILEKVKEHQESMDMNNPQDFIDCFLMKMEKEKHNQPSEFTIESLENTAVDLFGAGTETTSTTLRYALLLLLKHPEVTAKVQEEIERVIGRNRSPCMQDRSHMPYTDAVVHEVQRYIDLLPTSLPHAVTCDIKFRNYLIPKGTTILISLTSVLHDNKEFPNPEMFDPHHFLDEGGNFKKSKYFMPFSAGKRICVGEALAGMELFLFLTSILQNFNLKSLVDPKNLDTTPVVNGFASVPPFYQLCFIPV
PLAP activator: human PLAP activation | P05187 | purified PLAP enzyme, luminescent substrate read-out; stronger effect = higher value | activation fold at 20 µM | 1.2% of 96,000 active | AID 696; in the data active means activation fold above about 2
CYP2C9 act: increases human cytochrome P450 2C9 activity; P11712; recombinant CYP2C9, luciferin-H conversion, luminescence; stronger effect = higher value; factor 1 = untreated enzyme, 0 = blocked; activation factor at 5 µM; 1.4% of 96,000 active; AID 1024;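 active means activation factor of 2 or more for CYP2C9 at a 5 µM dose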;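 further: 0 = sulfaphenazole-blocked wells and 1 = vehicle-only wells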
* marks the source's active call; other numbers are inactive results. Shown are actives, neighbours in structure and some others; about 31% of the full set was active somewhere.

SMILES	CYP2C19 act	CYP2C19 inhib	CYP2C9 inh	PLAP activator	CYP2C9 act
CCCOC(=O)c1ccc(NC(=O)CSC2=Nc3ccccc3C3CC=NN23)cc1 (stereo not given)	0.5	52*	80*	1.5	0.2
O=C(Nc1ccc2c(c1)OCO2)C1Cc2ccccc2CN1S(=O)(=O)c1cccs1 (stereo not given)	0.4	56*	72*	0.8	0.3
CCOC(=O)CC(=O)Nc1ccc(Br)cc1C(=O)O	0.8	15	45	1.1	0.6
O=C(Nc1cccc2c1CCCC2)C1CCCN(S(=O)(=O)c2cccc3nonc23)C1 (stereo not given)	0.9	8	16	0.8	0.8
O=C(NCc1ccccc1)C1CCN(C(=O)NCc2ccccc2)CC1	1.1	-7	3	0.9	1
CCc1cc2c(=O)n(Cc3ccco3)c(SCC(=O)N3CCCc4ccccc43)nc2s1	0.7	34	87*	1.5	0.1
CON(C)c1nc(OCCNC(=O)COc2ccc(Cl)cc2C)nc(N(C)C)n1	0.6	36	51*	1.4	0.5
Cn1c(CO)cnc1SCc1ccc(Cl)cc1	0.2	84*	17	0.9	0.8
CCOc1ccc2c3c(c(=O)oc2c1OCC)CCCC3	0.5	45	-90	1	1.9
Cc1cc(S(=O)(=O)Nc2c(C)ccc3nsnc23)ccc1F	0.2	84*	51*	0.9	0.5
Cc1ccc(C)c(N2CCN(CCCNC(=O)Cn3cc4c(n3)CCCCC4)CC2)c1	0.7	28	0	1.4	1
O=C(CN1CCC(n2nnc3ccccc32)CC1)Nc1ccc2c(c1)CCC2	0.3	68*	62*	1.4	0.4
Cc1ccc(OCC(=O)N(Cc2ccc(N(C)C)cc2)C2CCS(=O)(=O)C2)cc1 (stereo not given)	0.5	54*	68*	1.6	0.3
O=C(C1CCC1)N1CCc2cc(S(=O)(=O)NCc3ccco3)ccc21	0.7	27	48	0.7	0.5
COc1ccnc(N2CCN(c3ccccc3)CC2)c1C#N	0	100*	80*	0.7	0.2
CNC(=S)N(Cc1ccc2c(c1)OCO2)C1CC(=O)N(c2ccc(F)cc2)C1=O (stereo not given)	0.1	92*	76*	0.9	0.2
c1ccc(OCCCc2nc(-c3ccncc3)no2)cc1	0	98*	90*	1.1	0.1
C=CCn1c(-c2ccccc2)nc2nc3ccccc3nc21	0.9	8	26	0.8	0.7
COC(=O)c1ccc(CSc2nnc(CNC(=O)COc3ccc(Cl)cc3)o2)o1	0.6	38	68*	1	0.3
N#Cc1nc(COc2ccccc2)oc1N1CCCCC1	0.5	50	34	1	0.7
CC(=NCCCn1ccnc1)C1=C(O)c2ccccc2C1=O	0.5	46	81*	1.1	0.2
O=S(=O)(c1cccs1)N1CCCc2ccccc21	0.2	85*	-113	0.7	2.1*
Cc1ccc(NC(=O)CN(C)CC(=O)Nc2c(C)cccc2C)c(Br)c1	1	5	30	1.3	0.7
Cc1ccsc1CN1CCN(c2ccccn2)CC1	0.1	93*	70*	1.1	0.3
CCCOc1ccc(C(=O)NNC(=S)NC(=O)c2cc(-c3ccccc3)nc3ccccc23)cc1	0.8	17	47	1.2	0.5
SMILES	CYP2C19 act	CYP2C19 inhib	CYP2C9 inh	PLAP activator	CYP2C9 act
Cc1[nH]n(-c2ccccc2)c(=O)c1-c1cccc(Cl)c1	0.8	20	71*	1.1	0.3
Clc1ccc(-c2nnc(-c3ccccc3Cl)o2)cc1	1.1	-13	-9	0.9	1.1
COc1ccc(CCn2c(C)cc(C(=O)CSc3nnnn3C)c2C)cc1	0.6	41	19	1	0.8
CCOC(=O)c1c(NC(=O)CC)sc(C(=O)N2CCCCC2)c1C	0.3	75*	57*	1.9	0.4
O=C(O)CSc1nnc(-c2cccs2)n1-c1ccc(Cl)cc1	1	2	4	0.8	1
Nc1ccc(O)c(-c2nc3ccccc3s2)c1	0.8	18	34	1	0.7
Cc1onc(-c2ccccc2)c1C(=O)NCC1COc2ccccc2O1 (stereo not given)	0.2	79*	43	1	0.6
COc1cccc(C2CC(c3ccc(Cl)cc3)n3nc(N)nc3N2)c1 (stereo not given)	0.2	78*	16	1	0.8
CCc1cc2c3c(c(=O)oc2cc1O)CCCC3	0.4	62*	72*	1	0.3
CC(C)Sc1nc(N)nc(-c2cccs2)c1C#N	0.7	29	75*	0.8	0.3
Cn1c(=O)n(Cc2ccc(F)cc2)c(=O)c2c1nc1n2CCCN1C1CCCCC1	0.9	12	2	0.9	1
Cc1ccc(S(=O)(=O)N2CCOCC2)cc1NC(=O)COC(=O)CSc1ccc(Br)cc1C	0.6	41	-35	1.6	1.3
O=C(NC1CCC(NC(=O)C(F)(F)C(F)F)CC1)C(F)(F)C(F)F (stereo not given)	0.7	35	-12	1	1.1
O=C(NCCc1cn2ccccc2n1)c1ccccc1F	0.8	18	8	1.1	0.9
C(=C\c1ccccc1)/CSc1nnc(-c2ccncc2)n1Cc1ccco1	0.1	89*	36	1.1	0.6
CC(C)[C@H](NC(=O)NCc1ccc(Cl)cc1)C(=O)O	1.1	-8	-7	1.1	1.1
O=C(CSc1nc2ccccc2o1)Nc1ccccc1	0.4	63*	2	0.9	1
CC(C)(C)SCCNC(=O)CN(c1ccc(F)c(Cl)c1)S(C)(=O)=O	1.1	-5	9	1.1	0.9
CSc1cccc(NC(=O)CN(C)S(=O)(=O)c2ccc(F)cc2)c1	0.4	63*	1	0.9	1
O=C(NCCC1=CCCCC1)c1ccc(Cl)c(S(=O)(=O)Nc2ccccc2)c1	0.6	40	69*	1.4	0.3
O=C1c2cccnc2C(=O)N1Cc1ccc2c(c1)OCO2	0.9	8	-8	1.1	1.1
CC(CN(C)Cc1ccccc1)OC(=O)C1COc2ccccc2O1 (stereo not given)	0.9	6	-10	1.3	1.1
O=C(O)CN1C(=O)c2cccc(Oc3ccc(Cl)cc3)c2C1=O	1.1	-6	45	1.1	0.6
COc1ccc(OCCC(=O)OCC(=O)NC(=O)NC(C)(C)C)cc1	0.2	84*	83*	0.9	0.2
CC1C(=NO)C(C)C(c2ccccc2)NC1c1ccccc1 (stereo not given)	0	98*	30	1.1	0.7
CCn1c(N)c(C(=O)Nc2ccccc2C(=O)OC)sc1=S	0.9	8	12	0.9	0.9
COc1ccc(N(C(=O)c2ccco2)S(=O)(=O)c2cc(Cl)c(Cl)cc2Cl)cc1	0	97*	94*	0.9	0.1
C/C(=N\NC(=O)c1ccc(OC2CCCC2)cc1)c1ccc(C)s1	0.9	7	3	1	1

Bioassay records from PubChem.
